Source: PubChem BioAssay (Tox21)
Results filed as inconclusive are left out. Unmarked numbers belong to inactive results. Calls of active or inactive are those of the source. The call rests on the fitted dose curve; in most records, active means well fitted cell-killing curve with a large enough effect in the repeat runs; inconclusive means weak or mixed curves, or effect the other way; inactive means no such curve, though single readings can be large or run the other way.

Test: Caspase-3/7 induction in CHO-K1 cells by small molecules, qHTS cell viability counter screen (AID 1346979); further: nearly all actives have a fitted effect of over 35% in size
Settings: CellTiter-Fluor fluorescence, 17 h; series mostly up to 92.4 µM; activity change, negative = cytotoxicity: at the top concentration
Source text: National Center for Advancing Translational Sciences [NCATS]
NIH Chemical Genomics Center [NCGC]
U.S. Environmental Protection Agency [EPA]
National Institutes of Environmental Health Sciences [NIEHS]
National Toxicology Program [NTP]
U.S. Food and Drug Administration [FDA]
Apoptosis is a process of programmed cell death and plays a central role in the development of multicellular organisms. It is a highly regulated process and induces cell death by activating caspases, which are the members of cysteine aspartic acid-specific protease (caspase) family. Caspases involved in apoptosis are classified by their mechanism of action as initiator caspases (caspase-2, -8, -9 and -10) and executioner caspases (caspase-3, -6, and -7). Inhibition of apoptosis results in number of cancers, autoimmune diseases, inflammatory diseases and viral infection. To identify small molecule compounds that induce apoptosis, a homogeneous, luminescent Caspase-Glo 3/7 assay was used. Wild type CHO-K1 cells were used to screen Tox21 libraries for identifying caspase-3/7 activity inducers. Also cytotoxicity of the compounds was tested in parallel by measuring the cell viability using CellTiter-Fluor assay system in the same wells.
Tox21 Assay Protocol Summary:
CHO-K1 cells were dispensed at 1,500 per well in 5uL of culture medium into white solid bottom 1536-well plates (Corning Life Sciences, Corning, NY) using a Multidrop Combi (Thermo Scientific, Waltham, MA) dispenser. The assay plates were incubated at 37 C and 5% CO2 for 5hr, and then 23nL of compounds dissolved in DMSO and positive control were transferred using a Pintool station (Wako, San Diego, CA). The assay plates were incubated at 37C and 5% CO2 for 17hr. For cytotoxicity read, after 16hr incubation at 37C, 1uL CellTiter-Fluor reagent (Promega Corporation, Madison, WI) was added to each well of the assay plates using Flying Reagent Dispenser (FRD, Aurora Discovery, San Diego, CA). After 1hr incubation at 37C and 5% CO2, the fluorescence signal was quantified using a ViewLux plate reader (PerkinElmer, Shelton, CT).
On the % scale 0 is the no-effect control and ±100 the full control effect; potency means the concentration at half of the fitted maximal effect.

Row | Compound | activity change, negative = cytotoxicity | Potency
1 | O=C(NC(Cc1cc(=O)[nH]c2ccccc12)C(=O)O)c1ccc(Cl)cc1 (stereo not given) | -0.479% [at 42.5 µM] | –
2 | O[C@@H](CNC[C@H](O)[C@H]1CCc2cc(F)ccc2O1)[C@@H]1CCc2cc(F)ccc2O1 | – | 33.5 µM (active)
3 | O=C1OC(=O)c2c(Br)c(Br)c(Br)c(Br)c21 | 10.7% | –
4 | c1ccc(CNc2ncnc3c2ncn3C2CCCCO2)cc1 (stereo not given) | 4.75% | –
5 | CCOC(=O)Oc1ccc(CCNC(=O)[C@H](CCSC)NC(C)=O)cc1OC(=O)OCC | 0.997% [at 42.5 µM] | –
6 | CC(=O)OCC(=O)[C@@]1(OC(C)=O)[C@@H](C)C[C@H]2[C@@H]3C[C@H](F)C4=CC(=O)C=C[C@]4(C)[C@@]3(F)[C@@H](O)C[C@@]21C | -0.261% [at 42.5 µM] | –
7 | CCCCCCCC(=O)OCCCCCC | 0.177% | –
8 | CCCCCCC(O)CCCCCCCCCCC(=O)OC (stereo not given) | 1.07% | –
9 | CCN(Cc1cccc(S(=O)(=O)O)c1)c1ccc(C(=C2C=CC(=[N+](CC)Cc3cccc(S(=O)(=O)O)c3)C=C2)c2ccc(O)cc2S(=O)(=O)[O-])cc1 | – | 18.6 µM (active)
10 | C=CC(=O)O | 2.1% [at 42.5 µM] | –
11 | CC(C)(C)C1(CCc2ccc(Cl)cc2)CO1 (stereo not given) | 3.67% | –
12 | CNC1CCCN(c2c(F)cc3c(=O)c(C(=O)O)cn(C4CC4)c3c2OC)C1 (stereo not given) | 0.275% [at 42.5 µM] | –
13 | O=C(CCS)OCC(COC(=O)CCS)(COC(=O)CCS)COC(=O)CCS | -3.24% | –
14 | CCOCCC(=O)OCC | 5.49% | –
15 | O=C1c2ccccc2C(=O)c2c(O)ccc(O)c21 | -0.415% | –
16 | CC(C)(C(=O)c1cccnc1)c1cccnc1 | 0.403% [at 42.5 µM] | –
17 | COc1ccc(-c2cc(C(F)F)nn2-c2ccc(S(N)(=O)=O)cc2)cc1F | -7.29% [at 42.5 µM] | –
18 | O=C(Oc1ccccc1)c1ccc2ccccc2c1O | -7.04% | –
19 | Cc1ccc2c(c1)CCCN2 | -0.936% | –
20 | CC1=C2[C@@H]([C@H](C)CC[C@H]2/C=C(\C)C(=O)O)[C@H](O)C1 | -6.83% | –

Row | Compound | activity change, negative = cytotoxicity | Potency
21 | CCOC(=O)c1ccc(NC(=O)CN2CCCCC2)cc1 | 5.01% [at 42.5 µM] | –
22 | O=c1[nH][nH]c(=O)c2cc([N+](=O)[O-])ccc12 | -7.21% | –
23 | CN=C(N)NC(=O)Nc1c(C)cccc1C | 3.24% [at 42.5 µM] | –
24 | CCCCOCCOC(=O)c1cccnc1 | 2.82% [at 42.5 µM] | –
25 | CSSc1ccoc1C | 2.8% | –
26 | C1CCCCC1 | 0.473% | –
27 | C1=CCC2CC=CC2C1 (stereo not given) | -1.69% | –
28 | CC[C@H]1OC(=O)[C@H](C)[C@@H](O[C@H]2C[C@@](C)(OC)[C@@H](O)[C@H](C)O2)[C@H](C)[C@@H](O[C@@H]2O[C@H](C)C[C@H](N(C)C)[C@H]2O)[C@](C)(O)C[C@@H](C)CN(C)[C@H](C)[C@@H](O)[C@]1(C)O | 2.55% [at 42.5 µM] | –
29 | CCC1CCC(CCC(=O)O)C1 (stereo not given) | 4.48% | –
30 | Cc1c(C2(c3cc(Br)c(O)c(Br)c3C)OS(=O)(=O)c3ccccc32)cc(Br)c(O)c1Br | – | 16.7 µM (active)
31 | C/C(C=O)=C\c1ccccc1 | 0.211% | –
32 | CNCc1ccc(NC(=O)c2c[nH]c3c2C(=O)CCC3)cc1 | -2.33% | –
33 | C=CCOC(=O)COCCC(C)C | 3.39% | –
34 | COC(=O)CC(C(C)=O)C(=O)OC (stereo not given) | 4.82% | –
35 | CC(=O)N[C@@H](Cc1ccc(O)cc1)C(=O)O | 8.25% [at 42.5 µM] | –
36 | CC(=O)NCCO | 0.762% | –
37 | CC[C@H]1OC(=O)[C@H](C)[C@@H](O[C@H]2C[C@@](C)(OC)[C@@H](O)[C@H](C)O2)[C@H](C)[C@@H](O[C@@H]2O[C@H](C)C[C@H](N(C)C)[C@H]2O)[C@](C)(O)C[C@@H](C)/C(=N\OCOCCOC)[C@H](C)[C@@H](O)[C@]1(C)O | – | 28.6 µM (active)
38 | Nc1c(Cl)cc(Cl)cc1[N+](=O)[O-] | 0.634% | –
39 | CCCCCCCCCCCCCCCCCC(=O)OCC(CC)CCCC (stereo not given) | 2.19% | –
40 | CCC(=O)OCc1ccc(OC)cc1 | 10.8% | –
